From ChEMBL document CHEMBL3988442, “University of Dundee, Small-Polar-MMV Screening Library” (2021) come the findings set out here.

The structures appear in SMILES notation.

The test addresses AMP-activated protein kinase, AMPK (Homo sapiens) (UniProt P54646+O43741+P54619+Q9UGJ0+Q9Y478+Q13131+Q9UGI9). Put plainly: AMP-dependent Kinase enzyme assay. An in vitro enzyme assay that detects ADP turnover that is directly proportional to AMPK activity. This uses naive AMPK that is activated during the assay with MK-8722. The test is classed as functional. Also on record: scale not given: direction of the effect not stated beside the values. The note with it: 30 µM.
On to `NC(=O)COc1ccc(CN2CC[C@@]3(O)CCCC[C@H]3C2)cc1Cl`, for which the Percent Effect was determined as 3.71%.

`O=C(C1CCOC1)N1CCN(CC(F)(F)F)c2ccccc21` (centres undefined): the Percent Effect amounted to 11.6%.

In the case of `Cc1nsc(C(=O)NCCc2ccc(S(N)(=O)=O)cc2)n1`, the Percent Effect worked out at 2.83%.

Consider `CC1(C)CC(CN2CCC3(CCC(=O)N(CCO)C3)CC2)CCO1` (centres undefined), for which the Percent Effect was -1.98%.

For the compound `COc1nccc(N2CC[C@H](CO)[C@@H](O)C2)c1C#N`, the Percent Effect was -6.05%.

As to `O=C(Nc1ccc(Br)cc1F)c1ccc(N2CCOCC2)nn1`, the Percent Effect is -1.73%.

Take `Cc1ccc(O)c(CN2CCCCC2CCN2CCOCC2)c1` (centres undefined): the Percent Effect amounted to 8.46%.

With `Cc1ccccc1N1CCN(C(=O)CCc2nncn2C)C(C)C1` (centres undefined), the Percent Effect stood at 6.58%.

For `Cc1cn2c(n1)C(CNCc1cnn3ccccc13)CCC2` (centres undefined), the Percent Effect was -1.25%.

In the case of `Cc1cc(C(=O)N2CCC(CCC(=O)NCCN(C)C)CC2)ccc1O`, the Percent Effect came out at 21.5%.

Take `C[C@@H](N)C(=O)N1CCC(c2[nH]ncc2-c2ccccc2)CC1`: the Percent Effect was -8.89%.

On to `CC(C)(C)c1cn2c(n1)C(CNCc1ccccn1)CCC2` (centres undefined), for which the Percent Effect was -3.66%.

Consider `N#Cc1cccc(N2CCCC(CO)(CCOc3ccccc3)C2)n1` (centres undefined), for which the Percent Effect was determined as 3.31%.

As to `CCOc1ccc2cc(C(=O)NCCC(=O)N(C)C)[nH]c2c1`, the Percent Effect was -3.77%.

For the compound `CN(CCOc1ccc(C#N)cc1)CC1CCS(=O)(=O)C1` (centres undefined), the Percent Effect stood at 7.94%.

Consider `O=C(NC1CCCN(Cc2c(F)cccc2F)C1)c1cc[nH]n1` (centres undefined), for which the Percent Effect was -4.83%.

Consider `Cc1nn(C)c2nc(N3CCCC3c3nccs3)sc12` (centres undefined), for which the Percent Effect was -1.47%.

`CCN1CCC(NC(=O)N(C)Cc2csc3ccccc23)CC1`: the Percent Effect was -1.48%.

On to `C[C@@H]1CN(c2ccc(Cl)cn2)C[C@]1(C)O`, for which the Percent Effect is -1.99%.

Turning to `COC(=O)NCC(=O)N1CCC(c2cc3ccccc3[nH]2)CC1`, the Percent Effect was 6.03%.

On to `O=C1CN(Cc2cn(CC3CCCN(C4CCSCC4)C3)nn2)CCN1` (centres undefined), for which the Percent Effect is -8.48%.

Turning to `CCN(Cc1ccccn1)C1CCN(c2ccccc2)C1=O` (centres undefined), the Percent Effect is -6.67%.

Turning to `Cc1nc(C)c(CN2CCOC(Cc3ccccc3Cl)C2)nc1C` (centres undefined), the Percent Effect was 0.455%.

Consider `Cc1cc(N(C)CC2COc3ccccc3O2)nc(N)n1` (centres undefined), for which the Percent Effect was found to be 2.34%.

With `COc1ccc(Br)c(NC(=O)NCc2ncnn2C)c1`, the Percent Effect is -1.33%.

With `CN(CCO)Cc1cc(Cl)ccc1OCC(O)CN1CCCCCC1` (centres undefined), the Percent Effect turned out to be 0.752%.

For `Cc1nc2c(c(=O)[nH]1)CN(C(=O)CCC1CCCN(C)C1)C2` (centres undefined), the Percent Effect came out at 12%.

In the case of `C[S+]([O-])CCNC(=O)N1CCN(c2cc(F)ccc2F)CC1` (centres undefined), the Percent Effect was 2.94%.

Take `O=C1CN(C(=O)CC2C(=O)NCCN2CC2CCCCC2)CCN1` (centres undefined): the Percent Effect is -5.33%.

`COCc1cccc(NCc2cccnc2)c1`: the Percent Effect was determined as 0.23%.

As to `O=C(Cn1cccn1)N1CCC(c2nnc(-c3ccsc3)o2)CC1`, the Percent Effect amounted to 14%.

For the compound `COc1cc(F)ccc1NC(=O)NC(C)C(=O)NC(C)(C)C` (centres undefined), the Percent Effect is -11.6%.

`CCCN(CCO)C(=O)c1cc(COc2ccc3c(c2)CCCC3)on1`: the Percent Effect was determined as 5.46%.

Take `CC(C(N)=O)N1CCN(c2ncc(Br)cn2)CC1` (centres undefined): the Percent Effect was -3.12%.

`COCC(NC(=O)c1cn2ccsc2n1)c1ccnn1C` (centres undefined): the Percent Effect was -19.1%.

As for `CC(NCc1nnc2n1CCCC2)c1nc(C(C)(C)C)no1` (centres undefined), the Percent Effect was -0.825%.

`CCN(CC)S(=O)(=O)NC1CCN(c2ccc(OC)cc2)CC1`: the Percent Effect came to 9.49%.

Take `Cn1cc(-c2cc(C(=O)N3CCOCC3)c3ccc(F)cc3n2)cn1`: the Percent Effect was found to be 18.9%.

On to `CN(C)C(C(=O)N1CCN(CCn2cccc2)CC1)c1cccc(F)c1` (centres undefined), for which the Percent Effect is -11.9%.
